Hits are enriched below; roughly 9.2% of the tested compounds scored in any of these assays.
Lamin A splicing: LMNA splicing modulation. 200,000 tested, 0.01% active. Potency, µM (series often up to 46.1 µM), inactives show at the highest dose ratio change, negative = inhibition, hits mostly inhibitors. HeLa LMNA splicing GFP/RFP minigene ratio, 48 h. AID 1487; active = well fitted inhibition curve with a large enough effect in the signal ratio, with a control signal flat, not every such curve was filed as active; inconclusive = small, poorly fitted or top-dose-only effect, or effect the other way, or a change in a side signal; the % refers to the signal ratio; note: % is set by controls: 0 for no effect and ±100 for the full control effect
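Read-out is the ratio of GFP to DsRed2 object intensity, acquired by 488 nm laser-scanning cytometry on HeLa lamin A-EGFP minigene reporter cells. Compound incubation 48 hrs at 37 °C in Opti-MEM with 2% FBS; DMSO 0.5% final.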
JMJD2E inh: inhibitors of human JMJD2E histone demethylase; JMJD2E catalytic domain, FDH-coupled NADH fluorescence (FDH is formaldehyde dehydrogenase); B2RXH2; Potency, µM (titrated, usually from 57.1 µM), without a hit: at the highest dose activity change, negative = inhibition, hits mostly inhibitors; 230,000 tested, 1.6% active;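 note: 0% = wells with enzyme and -100% = buffer wells without enzyme; nearly all actives have a fitted effect of over 50% in size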
Target sequence (B2RXH2 1-337 limits assumed): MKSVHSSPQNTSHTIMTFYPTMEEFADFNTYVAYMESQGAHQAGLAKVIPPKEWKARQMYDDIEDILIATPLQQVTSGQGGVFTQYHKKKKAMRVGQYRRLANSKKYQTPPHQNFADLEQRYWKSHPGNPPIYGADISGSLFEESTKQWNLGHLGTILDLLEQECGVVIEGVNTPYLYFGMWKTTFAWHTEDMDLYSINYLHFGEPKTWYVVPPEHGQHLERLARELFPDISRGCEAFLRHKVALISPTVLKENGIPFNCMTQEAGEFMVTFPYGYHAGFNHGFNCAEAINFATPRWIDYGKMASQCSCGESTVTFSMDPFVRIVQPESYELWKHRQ
HPGD block: inhibitors of human 15-hydroxyprostaglandin dehydrogenase (HPGD). P15428. purified HPGD, NADH fluorescence kinetic, PGE2 substrate. Potency, µM, for the others: at the top dose activity change, negative = inhibition, hits mostly inhibitors. 150,000 tested, 4.3% active; note: % is set by controls: 0 for no effect and ±100 for the full control effect
Target sequence (P15428 whole entry, looked up): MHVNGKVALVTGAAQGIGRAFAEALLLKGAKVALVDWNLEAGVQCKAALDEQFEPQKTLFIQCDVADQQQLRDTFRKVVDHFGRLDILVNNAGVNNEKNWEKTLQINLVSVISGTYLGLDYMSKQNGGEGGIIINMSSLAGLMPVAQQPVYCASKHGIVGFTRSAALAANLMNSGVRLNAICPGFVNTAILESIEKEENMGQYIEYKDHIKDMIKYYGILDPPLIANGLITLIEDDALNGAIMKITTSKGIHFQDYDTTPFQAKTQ
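NADH formation kinetics: reaction with 30 uM PGE2 and 1 mM NAD+ (final), 20 nM enzyme, Tris-HCl pH 8 with Tween 20, after 15 min compound preincubation at room temperature. Fluorescence change, last versus first of five reads.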
HTT cytoprotect: cytoprotection in Huntington HTT-Q103 PC12 cell model; Potency, µM (doses to about 56.4 µM), for the others: cytoprotection (ATP increase), usual class: activators; PC12 HTT-Q103 induced, cytoprotection, ATP luminescence, 40 h; AID 1471; 230,000 tested, 0.14% active; active = well fitted curve in the direction sought with a large enough effect; inconclusive = small, poorly fitted or top-dose-only effect, or another doubt; inactive = no such curve, though single readings can be large; an effect the other way counts as inactive or inconclusive; note: % of control where 0% means no effect; nearly all actives have a fitted effect of over 45% in size
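Stable PC12 Q103-GFP cells in serum-supplemented, phenol red-free DMEM; induction by tebufenozide at 100 nM final; compound dose series; cell viability quantified luminescently from ATP.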
HttQ103 aggreg: inhibitors of mutant huntingtin aggregate formation in PC12 cells; 220,000 tested, 1.1% active; Potency, µM (doses to about 46.1 µM), without a hit: at the top dose activity change, negative = inhibition, most hits filed as inhibitors; PC12 HttQ103-GFP aggregates, Acumen cytometry, 40 h; active = well fitted curve in the direction sought with a large enough effect; inconclusive = small, poorly fitted or top-dose-only effect, or another doubt; inactive = no such curve, though single readings can be large; an effect the other way counts as inactive or inconclusive; note: % is set by controls: 0 for no effect and ±100 for the full control effect; nearly all actives have a fitted effect of over 60% in size
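Inducible Q103 Huntingtin exon 1–GFP PC12 line, 1500 cells/well in phenol red free DMEM with 5% equine and 5% calf serum. Tebufenozide 100 nM induced expression; compounds titrated; aggregates quantified by cytometry.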
ALDH1A1 block: blocks purified human ALDH1A1 activity; Purified ALDH1A1, NADH fluorescence, propionaldehyde substrate; Potency, µM (series often up to 75.3 µM), inactives show at the top dose activity, negative = inhibition, most hits filed as inhibitors; 220,000 tested, 7.3% active; AID 1030;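 note: plate controls were no enzyme wells and a reference inhibitor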
* marks the source's active call; other numbers are inactive results; ? = inconclusive; . = no result shown; [ ] = dose if it differs, or a comment. Unless noted, calls come from the whole dose curve; as a rule, active = well fitted inhibition curve with a large enough effect (not every such curve was filed as active); inconclusive = small, poorly fitted or top-dose-only effect, or another doubt; inactive = no such curve, though single readings can be large or run the other way. Potency is the fitted concentration of half-maximal effect.

SMILES | Lamin A splicing | JMJD2E inh | HPGD block | HTT cytoprotect | HttQ103 aggreg | ALDH1A1 block
Cc1cc(C(=O)OCC(=O)N2CCN(c3ccccc3)CC2)c2ccccc2n1 | -4% | -20% | -11% | -6% | 1% | 22µM*
CCOC(=O)CC1=NN(c2ccccc2)C(=O)/C1=C\c1ccc(N(C)C)cc1 | -11% | -1% | -26% | -23%[10 µM] | 0% | 5µM*
CCCC(=O)c1ccc(N2CCCCCC2)c(F)c1 | -3% | 5% | 16µM* | -5% | -13% | ?
COC(=O)c1c(NC(=O)/C=C/C(=O)O)sc(C)c1-c1ccc(C)cc1 | 18%[46 µM] | 11% | . | -27%[10 µM] | -4%[9.22 µM] | ?
COc1ccccc1CNC(=O)c1c(-c2ccccc2)nn(-c2ccccc2)c1C | -20% | -3% | -15% | -1% | -24% | 4µM*
CC(C)(C)NC(=O)C(c1ccc(O)cc1)N(C(=O)Cn1nnc(-c2ccc(F)cc2)n1)c1ccccc1F (stereo not given) | . | 10% | . | . | . | 3%
CN(C)NC(=S)NC(=O)C12CC3CC(CC(C3)C1)C2 | ? | -2% | . | -10% | 14% | 28µM*
CCN1C(=O)CSc2ccc(C(=O)NCc3ccco3)cc21 | 6% | 10% | -1% | -11%[0.074 µM] | 20% | 13µM*
Cc1ccc(NC(=O)Cn2c(=S)[nH]c3ccccc32)cc1 | . | 3% | . | 0% | -15% | 10µM*
O=C(COC(=O)c1cc(=O)[nH]c(=O)[nH]1)Nc1cccc(S(=O)(=O)N2CCCCC2)c1 | . | -4% | . | . | 18% | 4%
O=C(Oc1ccc(C(=S)N2CCCCC2)cc1)c1ccccc1F | . | 3% | . | -28% | ? | 8.9µM*
CC(=O)NCCCc1nc2ccccc2n1Cc1c(F)cccc1Cl | . | -2% | . | 2%[10 µM] | -11%[9.22 µM] | ?
CCCCCNc1nc2sc3c(c2c(=O)n1-c1cccc(Cl)c1)CCN(C)C3 | . | ? | . | 9%[10 µM] | 12%[9.22 µM] | .
CC1CCN(c2c(NCC3CCC(C(=O)NCc4ccc(F)cc4)CC3)c(=O)c2=O)CC1 (stereo not given) | . | -1% | . | 20%[10 µM] | -11%[9.22 µM] | .
NS(=O)(=O)c1ccc(N2C(=O)C(=O)/C(=C(/O)c3ccccc3)C2c2ccc(Cl)cc2)cc1 (stereo not given) | . | ? | . | -32%[10 µM] | -17%[9.22 µM] | .
Cn1cccc1/C=C(/C#N)C(N)=S | ? | 0% | -16% | . | 3% | -6%
CCOc1ccc(N2C(=O)C3Sc4[nH]c(=O)sc4C(/C=C/c4ccccc4)C3C2=O)cc1 (stereo not given) | -10% | -8% | -20% | -9%[10 µM] | ? | 11µM*
O=C1CC2(CCCC2)CC(=O)N1CCNCC1COc2ccccc2O1 (stereo not given) | . | . | . | -19% | . | 28µM*
C=C(C)CNC(=S)N/N=C/c1ccco1 | . | -13% | . | 33%[10 µM] | 19%[9.22 µM] | .
COc1ccc([N+](=O)[O-])cc1NC(=S)NC(NC(=O)C(c1ccccc1)c1ccccc1)C(Cl)(Cl)Cl (stereo not given) | ? | 2% | -10% | -63% | ? | 20µM*
Cc1sc2ncnc(SCC(=O)NCC(C)C)c2c1C | -3% | -2% | 16µM* | 9% | -18% | -2%
COc1ccc(/C=C(/NC(=O)c2ccccc2Cl)C(=O)O)cc1 | 4%[46 µM] | -11% | . | 16%[10 µM] | 20%[9.22 µM] | -1%
O=C(/C=C/c1ccco1)c1ccc(O)cc1 | . | ? | . | -1% | 8% | 15µM*
CCC(=O)N1c2ccccc2CC1C(=O)NCCCN1CCN(c2ccccc2)CC1 (stereo not given) | 4%[46 µM] | . | . | . | . | .
COCCCNC(=O)/C(C#N)=C/c1ccc(OCC(=O)O)c(OC)c1 | -8% | ? | ? | ? | -10% | ?
SMILES | Lamin A splicing | JMJD2E inh | HPGD block | HTT cytoprotect | HttQ103 aggreg | ALDH1A1 block
COc1cc(SC)ccc1C(=O)NC1CCCCC1 | 3% | -1% | 22µM* | -16%[10 µM] | 9% | ?
COc1ccc(-n2c(=O)c(C)nc3cnc(Nc4cccc(OC)c4)nc32)cc1 | . | . | -13% | -44% | . | ?
Cc1cc(C)nc(SCc2ccc(C(=O)N/N=C/c3ccc(C(=O)O)cc3)cc2)n1 | -1%[46 µM] | -4% | . | 3% | 10% | -5%
O=C(NCCC1=CCCCC1)C1CCC(CNS(=O)(=O)c2ccccc2)CC1 (stereo not given) | 9% | 6% | -13% | . | 10% | 0.56µM*
COC(=O)c1sc(Nc2ccccc2)nc1C | 10% | -30% | 22µM* | 1% | -2% | -4%
COCCSc1ccccc1C(=O)NCCc1ccccc1 | . | 6% | . | -34%[1.9 µM] | 9%[9.22 µM] | ?
O=C(NCc1cccc(Cl)c1)c1cc(COc2ccc3ncccc3c2)on1 | ? | ? | . | -2%[10 µM] | -4%[9.22 µM] | ?
O=C1N/C(=C/c2cccs2)C(=O)N1Cc1ccc(Br)cc1 | . | -2% | . | -2% | -15% | 11%
c1ccc(-n2ncc3c(N4CCCCC4)ncnc32)cc1 | -18% | 6% | 18µM* | -124% | -15% | ?
Cc1ccc(S(=O)(=O)N2CCOCC2)cc1NC(=O)c1cc(-c2ccccn2)nc2ccccc12 | . | 1% | . | 7%[10 µM] | -11%[9.22 µM] | ?
Cc1ccc2c(c1)S/C(=C/c1ccc[n+](CCO)c1)N2C | . | -25% | . | -46% | -19% | -8%
CCN(CC)C(=O)Cn1c(SCC(=O)Nc2ccc(F)cc2)nc2ccccc21 | 6%[46 µM] | . | . | . | . | .
CCOc1cc(NC(=S)Nc2ccccc2)c(OCC)cc1NC(=O)c1ccc(OC)cc1 | 4% | -17% | -19% | -26% | 5% | 22µM*
CCC1(c2ccc(Cl)cc2)NC(=S)N(c2ccccc2)N1 (stereo not given) | -6% | ? | -17% | 3%[10 µM] | 0% | 13µM*
COc1nc(N(c2ccccc2)c2ccccc2)nc(-n2ccnc2)n1 | ? | 2% | -13% | -48% | ? | 1.4µM*
CCOC(=O)Cc1csc(NC(=O)c2csc3c2CCCC3)n1 | 3% | -21% | ? | -25% | -7% | 14µM*
CC(C)(C)c1cc(CCC(=O)NNC(=S)NC(=O)c2ccccc2)cc(C(C)(C)C)c1O | ? | -12% | -18% | ? | ? | ?
Oc1c(N=NC(=S)Nc2ccccc2F)c2ccccc2n1Cc1ccc(Cl)cc1 | ? | -7% | . | -12%[10 µM] | ? | 10µM*
CC(C)C(OC(=O)c1cc2sccc2n1C)C(=O)NCC1CCCO1 (stereo not given) | ? | 8% | -9% | -14%[10 µM] | -8% | -3%
O=c1c2cn[nH]c2nc(SCc2cc(=O)n3cc(Br)ccc3n2)n1-c1ccc(Br)cc1 | . | ? | . | 5% | 9% | -3%

From PubChem BioAssay
